According to PubChem BioAssay (EPA / NIEHS):
Activity calls are given as the source filed them. The calls were made as follows: active = hit-call score of the fitted dose curve at least 0.9, where 1 is the maximum; inactive = score below 0.9.

molecular target: Estrogen receptor (Homo sapiens) (UniProt P03372); experiment: CCTE_Deisenroth_AIME_384WELL_LUC_Shift: CCTE's 384-well Estrogen Receptor Transactivation Assay with AIME metabolic competence data shift (ERTA luciferase; difference in metabolism positive and negative), Deisenroth Lab (AID 2284041);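 also: shift is response with S9 minus without S9 so positive means metabolism raised ER signal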
Method: CCTE_Deisenroth_AIME_384WELL (AIME metabolism assay) is a cell-based, single-readout assay that uses VM7Luc4E2, a human mammary gland/breast cell line, with measurements taken at 24 hour after chemical dosing in a 384-well plate.CCTE_Deisenroth_AIME_384WELL_LUC_Shift is one of two analysis components calculated from the CCTE_Deisenroth_AIME_384WELL assay. […] AIME is optimized to impart phase I hepatic metabolism using phenobarbital/beta-naphthoflavone induced hepatic S9 from male Sprague Dawley rats. Parent chemicals are incubated for 2 hours in the AIME assay prior to transfer to the VM7Luc ERTA assay plate. […] The metabolic curve shift response is defined as the pairwise difference between the positive (AEID 2488) and negative (AEID 2490) normalized response values at each concentration for a given chemical across replicate experiments. The pairwise differences form the basis for a concentration-response curve. Standard curve fit analysis identfiied chemicals where the calculated shift was greater than the shift-derived baseline cutoff. A positive hit designation in this endpoint indicates a significant shift trend in the positive direction for bioactivation.
The AIME procedure consists of a preparative "pre-stamping" step using a barium chloride/poly-L-lysine (PLL) solution followed by "stamping" the lid in alginate-hepatic S9 (metabolism positive) or alginate-water (metabolism negative) to form microspheres. Once stamping is completed, the AIME lids are placed in duplicate microplates (metabolism positive or negative) containing chemical solutions and incubated for two hours to facilitate metabolic reactions. The conditioned medium, containing parent chemical or metabolites, is then transferred to the cell-based VM7Luc Estrogen Receptor Transactivation Assay (ERTA) for 24 hours. A typical experimental design tests a 10-point concentration series (0.002 - 200 uM) for 8 compounds (96-well format)1 or 32 compounds (384-well format)2 in single technical replicate. AIME assay controls include trans-stilbene (bioactivated control) and ethylparaben (bioinactivated control). ERTA assay plate controls include 17-beta estradiol (positive control) and DMSO (solvent control). Experiments typically comprise a minimum of four experimental replicates (n=4).

Chain of Estrogen receptor (Homo sapiens) (P03372 whole entry, looked up): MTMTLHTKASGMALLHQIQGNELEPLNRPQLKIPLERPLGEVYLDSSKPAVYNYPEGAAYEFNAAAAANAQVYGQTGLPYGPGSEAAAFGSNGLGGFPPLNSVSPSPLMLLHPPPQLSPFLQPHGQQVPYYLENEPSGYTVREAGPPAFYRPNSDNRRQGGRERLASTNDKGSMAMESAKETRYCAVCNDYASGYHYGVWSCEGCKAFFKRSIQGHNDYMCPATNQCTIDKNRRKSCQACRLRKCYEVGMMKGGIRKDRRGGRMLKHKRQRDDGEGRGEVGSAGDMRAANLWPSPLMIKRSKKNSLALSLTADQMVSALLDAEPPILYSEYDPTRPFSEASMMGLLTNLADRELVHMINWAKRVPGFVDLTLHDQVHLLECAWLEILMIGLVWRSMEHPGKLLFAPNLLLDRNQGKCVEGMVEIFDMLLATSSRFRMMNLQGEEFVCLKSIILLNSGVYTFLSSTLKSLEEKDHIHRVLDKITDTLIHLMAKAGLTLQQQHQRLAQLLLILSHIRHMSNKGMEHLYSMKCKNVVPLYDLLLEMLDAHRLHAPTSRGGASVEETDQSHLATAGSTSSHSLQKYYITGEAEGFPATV

outcome, inactive:
COc1cccc(-c2ccc(/C=C\CN3CCCCCC3)cc2Cl)c1
C=CC(=C)CCC=C(C)C
COc1ccc2sc(C(=O)Nc3nnn[nH]3)c(OC(C)C)c2c1
CCCCCCCCO
O=C(O)c1cccc(Oc2ccccc2)c1
Cc1ccc(N)cc1O
O=c1[nH]c2ccc(S(=O)CCN3CCC(Cc4ccc(F)cc4)CC3)cc2o1 (stereo unspecified)
CCCC(=O)OCC
CC(C)CCO
Nc1ccc(Nc2ccccc2)cc1

AC50, active:
Cn1c(=O)cc(Oc2ccc(F)cc2F)c2cnc(NCC(C)(C)O)nc21 79.3 µM
